Tests used:
Test in all cases: DAPPL (digital affinity profiling via proximity ligation, sequencing); 10 mM Tris-HCl pH 7.5, 50 mM NaCl, 1 mM DTT, 4% glycerol, room temperature, 30 min; GST-TFs on glutathione beads, 16-mer random dsDNA library, 0.1% formaldehyde crosslink after washing; high values mean tight binding
FLI1 = target: T1, FLI1 (Homo sapiens, UniProt Q01543 1-452); conditions: protein: recombinant; tags: N-terminal GST; dsDNA, one strand shown
T1 sequence: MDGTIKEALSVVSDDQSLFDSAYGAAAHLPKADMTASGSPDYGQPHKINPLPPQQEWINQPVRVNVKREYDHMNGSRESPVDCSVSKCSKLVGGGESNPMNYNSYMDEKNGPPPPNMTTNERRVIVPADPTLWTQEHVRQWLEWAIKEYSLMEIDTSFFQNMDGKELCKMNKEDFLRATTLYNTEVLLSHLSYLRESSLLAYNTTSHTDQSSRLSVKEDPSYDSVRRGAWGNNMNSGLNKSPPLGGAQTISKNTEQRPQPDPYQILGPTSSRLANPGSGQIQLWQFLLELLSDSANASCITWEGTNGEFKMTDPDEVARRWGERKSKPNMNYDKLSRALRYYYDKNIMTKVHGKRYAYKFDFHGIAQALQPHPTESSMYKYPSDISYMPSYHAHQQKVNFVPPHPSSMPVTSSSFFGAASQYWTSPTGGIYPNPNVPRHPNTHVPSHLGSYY
Method in brief: (§1)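 The binding signal reported is, for every hexamer, its read frequency for a factor over its read frequency for the tag-only sample. Reads came from pools of yeast-expressed, GST-fused human transcription factors on glutathione beads, barcoded with DNA and mixed with that sample, which were incubated with 200 nmole of a random double-stranded 16-mer DNA library in Tris/NaCl/DTT/glycerol buffer at room temperature for 30 min. After washing, the pools were crosslinked with 0.1% formaldehyde, proximity-ligated with BsaI/T4 ligase for 1 h at 37 °C, PCR-amplified and sequenced on an Illumina NextSeq500.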

ELK1 = target: T2, ELK1 (Homo sapiens, UniProt P19419 1-428); conditions: protein: recombinant; tags: N-terminal GST; dsDNA, one strand shown
T2 sequence: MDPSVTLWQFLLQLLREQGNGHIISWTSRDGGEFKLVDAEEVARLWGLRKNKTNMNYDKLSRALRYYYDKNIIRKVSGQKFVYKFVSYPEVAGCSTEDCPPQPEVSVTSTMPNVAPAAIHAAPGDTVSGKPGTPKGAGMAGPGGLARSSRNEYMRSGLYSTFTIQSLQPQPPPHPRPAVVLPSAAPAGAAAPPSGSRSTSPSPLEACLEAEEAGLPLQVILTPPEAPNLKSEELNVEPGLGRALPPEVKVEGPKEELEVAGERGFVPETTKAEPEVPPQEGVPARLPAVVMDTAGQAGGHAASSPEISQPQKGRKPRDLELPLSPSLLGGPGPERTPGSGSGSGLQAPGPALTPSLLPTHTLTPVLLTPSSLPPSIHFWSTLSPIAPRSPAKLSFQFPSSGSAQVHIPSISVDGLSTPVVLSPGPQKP
Method in brief: as §1

GABPA = target: T3, GABPA (Homo sapiens, UniProt Q06546 1-454); conditions: protein: recombinant; tags: N-terminal GST; dsDNA, one strand shown
T3 sequence: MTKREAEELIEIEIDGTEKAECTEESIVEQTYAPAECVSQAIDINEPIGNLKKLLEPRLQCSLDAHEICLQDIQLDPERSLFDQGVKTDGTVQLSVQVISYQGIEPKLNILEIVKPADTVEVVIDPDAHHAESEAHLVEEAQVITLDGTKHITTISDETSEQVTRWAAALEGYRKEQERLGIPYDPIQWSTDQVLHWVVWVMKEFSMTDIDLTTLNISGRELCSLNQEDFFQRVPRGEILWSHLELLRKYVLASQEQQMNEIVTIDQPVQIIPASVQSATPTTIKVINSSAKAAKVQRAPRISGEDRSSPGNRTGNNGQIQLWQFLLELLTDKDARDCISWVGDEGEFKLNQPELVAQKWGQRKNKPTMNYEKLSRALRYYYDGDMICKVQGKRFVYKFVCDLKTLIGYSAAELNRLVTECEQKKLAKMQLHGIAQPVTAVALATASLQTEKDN
Method in brief: as §1

ELF1 = ELF1 (Homo sapiens, UniProt P32519 1-619); conditions: protein: recombinant; tags: N-terminal GST; dsDNA, one strand shown
Method in brief: as §1

EHF = target: T4, EHF (Homo sapiens, UniProt Q9NZC4 1-300); conditions: protein: recombinant; tags: N-terminal GST; dsDNA, one strand shown
T4 sequence: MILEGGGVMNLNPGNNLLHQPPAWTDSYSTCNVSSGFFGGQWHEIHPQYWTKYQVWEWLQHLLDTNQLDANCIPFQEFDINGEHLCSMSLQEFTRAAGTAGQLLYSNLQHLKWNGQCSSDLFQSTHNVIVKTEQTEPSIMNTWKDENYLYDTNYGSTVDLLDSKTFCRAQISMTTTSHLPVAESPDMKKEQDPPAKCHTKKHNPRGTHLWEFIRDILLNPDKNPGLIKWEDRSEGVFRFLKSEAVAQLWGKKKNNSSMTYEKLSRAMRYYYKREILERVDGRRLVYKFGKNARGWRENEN
Method in brief: as §1

SPI1 = SPI1 (Homo sapiens, UniProt P17947 1-270); conditions: protein: recombinant; tags: N-terminal GST; dsDNA, one strand shown
Method in brief: as §1

SPIB = SPIB (Homo sapiens, UniProt Q01892 1-262); conditions: protein: recombinant; tags: N-terminal GST; dsDNA, one strand shown
Method in brief: as §1

ELK3 = target: T5, ELK3 (Homo sapiens, UniProt P41970 1-407); conditions: protein: recombinant; tags: N-terminal GST; dsDNA, one strand shown
T5 sequence: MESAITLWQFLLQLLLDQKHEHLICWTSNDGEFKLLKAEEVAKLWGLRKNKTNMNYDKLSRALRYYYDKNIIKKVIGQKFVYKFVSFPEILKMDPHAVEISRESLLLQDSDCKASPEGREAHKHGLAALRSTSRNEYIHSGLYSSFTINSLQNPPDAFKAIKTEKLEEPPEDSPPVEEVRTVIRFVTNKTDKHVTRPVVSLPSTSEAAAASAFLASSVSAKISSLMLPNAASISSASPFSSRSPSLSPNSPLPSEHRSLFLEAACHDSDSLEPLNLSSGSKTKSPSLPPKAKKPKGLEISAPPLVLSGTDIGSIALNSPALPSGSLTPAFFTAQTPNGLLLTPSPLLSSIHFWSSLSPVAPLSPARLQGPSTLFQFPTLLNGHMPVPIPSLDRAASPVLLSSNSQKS
Method in brief: as §1

FEV = target: T6, FEV (Homo sapiens, UniProt Q99581 1-238); conditions: protein: recombinant; tags: N-terminal GST; dsDNA, one strand shown
T6 sequence: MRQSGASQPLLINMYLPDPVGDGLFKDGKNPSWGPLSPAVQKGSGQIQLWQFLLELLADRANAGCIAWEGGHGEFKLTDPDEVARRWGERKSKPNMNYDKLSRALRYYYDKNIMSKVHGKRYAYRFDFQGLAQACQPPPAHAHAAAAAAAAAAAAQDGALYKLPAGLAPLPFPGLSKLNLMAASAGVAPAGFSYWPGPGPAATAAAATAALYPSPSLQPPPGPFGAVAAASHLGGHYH
Method in brief: as §1

ETV5 = ETV5 (Homo sapiens, UniProt P41161 1-510); conditions: protein: recombinant; tags: N-terminal GST; dsDNA, one strand shown
Method in brief: as §1

HSF1 = HSF1 (Homo sapiens, UniProt Q00613 1-529); conditions: protein: recombinant; tags: N-terminal GST; chain copies: 3; dsDNA, one strand shown
Method in brief: as §1

SPIC = target: T7, SPIC (Homo sapiens, UniProt Q8N5J4 1-248); conditions: protein: recombinant; tags: N-terminal GST; dsDNA, one strand shown
T7 sequence: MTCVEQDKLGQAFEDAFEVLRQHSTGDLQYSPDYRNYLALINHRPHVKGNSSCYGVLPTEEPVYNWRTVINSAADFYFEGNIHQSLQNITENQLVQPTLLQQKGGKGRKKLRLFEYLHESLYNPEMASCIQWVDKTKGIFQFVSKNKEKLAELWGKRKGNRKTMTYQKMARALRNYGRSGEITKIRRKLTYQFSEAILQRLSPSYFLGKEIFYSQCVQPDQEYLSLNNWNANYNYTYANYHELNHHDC
Method in brief: as §1

ELF4 = ELF4 (Homo sapiens, UniProt Q99607 1-663); conditions: protein: recombinant; tags: N-terminal GST; dsDNA, one strand shown
Method in brief: as §1

ELK4 = target: T8, ELK4 (Homo sapiens, UniProt P28324-2 1-405); conditions: protein: recombinant; tags: N-terminal GST; dsDNA, one strand shown
T8 sequence: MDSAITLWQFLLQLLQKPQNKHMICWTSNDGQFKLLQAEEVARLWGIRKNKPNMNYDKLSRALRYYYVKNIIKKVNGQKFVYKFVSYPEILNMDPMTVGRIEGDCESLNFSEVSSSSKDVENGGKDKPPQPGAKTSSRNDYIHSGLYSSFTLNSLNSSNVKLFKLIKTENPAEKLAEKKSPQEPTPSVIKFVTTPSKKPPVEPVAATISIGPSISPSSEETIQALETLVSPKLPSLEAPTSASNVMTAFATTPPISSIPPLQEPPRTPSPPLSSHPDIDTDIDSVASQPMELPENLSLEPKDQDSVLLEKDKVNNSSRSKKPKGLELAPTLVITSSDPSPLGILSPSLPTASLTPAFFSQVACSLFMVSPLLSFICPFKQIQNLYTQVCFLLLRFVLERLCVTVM
Method in brief: as §1

ETV2 = target: T9, ETV2 (Homo sapiens, UniProt O00321 1-342); conditions: protein: recombinant; tags: N-terminal GST; dsDNA, one strand shown
T9 sequence: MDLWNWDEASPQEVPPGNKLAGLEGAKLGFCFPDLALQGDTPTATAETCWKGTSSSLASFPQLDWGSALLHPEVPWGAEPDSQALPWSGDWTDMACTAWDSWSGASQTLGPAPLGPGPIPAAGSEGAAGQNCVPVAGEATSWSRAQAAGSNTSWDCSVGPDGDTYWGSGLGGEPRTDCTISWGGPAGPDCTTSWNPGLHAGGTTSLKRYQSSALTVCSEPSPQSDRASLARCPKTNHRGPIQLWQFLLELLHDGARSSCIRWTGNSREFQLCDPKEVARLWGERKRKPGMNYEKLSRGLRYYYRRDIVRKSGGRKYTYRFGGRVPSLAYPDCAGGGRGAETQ
Method in brief: as §1

ELF3 = target: T10, ELF3 (Homo sapiens, UniProt P78545 1-371); conditions: protein: recombinant; tags: N-terminal GST; dsDNA, one strand shown
T10 sequence: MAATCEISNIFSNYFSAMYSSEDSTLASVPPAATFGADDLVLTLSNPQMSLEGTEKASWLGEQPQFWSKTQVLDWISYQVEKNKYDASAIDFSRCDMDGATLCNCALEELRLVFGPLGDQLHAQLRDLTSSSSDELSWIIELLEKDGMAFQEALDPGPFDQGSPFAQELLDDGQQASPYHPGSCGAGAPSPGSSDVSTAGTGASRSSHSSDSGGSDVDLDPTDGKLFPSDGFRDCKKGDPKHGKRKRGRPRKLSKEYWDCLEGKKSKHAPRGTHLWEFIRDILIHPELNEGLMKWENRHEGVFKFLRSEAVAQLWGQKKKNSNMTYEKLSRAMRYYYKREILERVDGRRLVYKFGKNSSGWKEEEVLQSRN
Method in brief: as §1

CRX = CRX (Homo sapiens, UniProt O43186 1-299); conditions: protein: recombinant; tags: N-terminal GST; dsDNA, one strand shown
Method in brief: as §1

ETV1 = ETV1 (Homo sapiens, UniProt P50549 1-477); conditions: protein: recombinant; tags: N-terminal GST; dsDNA, one strand shown
Method in brief: as §1

Sequence of ETV1 (P50549 whole entry): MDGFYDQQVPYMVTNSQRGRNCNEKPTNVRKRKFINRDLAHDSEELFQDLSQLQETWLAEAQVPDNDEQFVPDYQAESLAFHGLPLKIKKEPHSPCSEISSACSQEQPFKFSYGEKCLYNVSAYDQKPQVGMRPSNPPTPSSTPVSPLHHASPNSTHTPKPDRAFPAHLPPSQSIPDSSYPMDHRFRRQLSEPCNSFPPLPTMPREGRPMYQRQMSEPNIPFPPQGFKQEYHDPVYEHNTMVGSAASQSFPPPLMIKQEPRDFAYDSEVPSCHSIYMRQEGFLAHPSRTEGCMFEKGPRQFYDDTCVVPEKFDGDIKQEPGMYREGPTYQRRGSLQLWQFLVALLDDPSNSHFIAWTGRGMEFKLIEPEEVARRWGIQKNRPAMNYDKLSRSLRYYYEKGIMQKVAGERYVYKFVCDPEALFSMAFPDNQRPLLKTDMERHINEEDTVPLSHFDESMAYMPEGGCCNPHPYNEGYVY
Sequence of CRX (O43186 whole entry): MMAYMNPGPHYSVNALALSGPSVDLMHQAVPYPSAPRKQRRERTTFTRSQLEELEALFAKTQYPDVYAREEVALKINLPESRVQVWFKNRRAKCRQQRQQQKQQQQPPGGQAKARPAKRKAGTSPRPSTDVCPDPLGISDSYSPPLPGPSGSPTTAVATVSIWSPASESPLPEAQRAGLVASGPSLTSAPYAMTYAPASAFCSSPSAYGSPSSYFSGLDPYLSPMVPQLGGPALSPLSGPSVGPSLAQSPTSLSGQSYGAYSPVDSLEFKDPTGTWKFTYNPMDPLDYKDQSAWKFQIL
Sequence of HSF1 (Q00613 whole entry): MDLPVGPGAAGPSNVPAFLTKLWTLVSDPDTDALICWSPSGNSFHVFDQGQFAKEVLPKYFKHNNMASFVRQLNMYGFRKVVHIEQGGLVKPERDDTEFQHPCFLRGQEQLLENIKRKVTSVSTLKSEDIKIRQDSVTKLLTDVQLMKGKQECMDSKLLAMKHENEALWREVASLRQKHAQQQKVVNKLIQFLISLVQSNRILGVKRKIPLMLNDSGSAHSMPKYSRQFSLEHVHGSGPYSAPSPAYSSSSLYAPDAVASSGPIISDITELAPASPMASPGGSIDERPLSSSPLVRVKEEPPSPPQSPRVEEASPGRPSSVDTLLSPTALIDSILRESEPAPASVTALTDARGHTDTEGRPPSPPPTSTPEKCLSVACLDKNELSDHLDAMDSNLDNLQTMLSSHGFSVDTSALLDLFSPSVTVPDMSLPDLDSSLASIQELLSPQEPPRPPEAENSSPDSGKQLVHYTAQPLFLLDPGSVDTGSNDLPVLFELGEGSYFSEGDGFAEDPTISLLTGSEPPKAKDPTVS
Sequence of SPIB (Q01892 whole entry): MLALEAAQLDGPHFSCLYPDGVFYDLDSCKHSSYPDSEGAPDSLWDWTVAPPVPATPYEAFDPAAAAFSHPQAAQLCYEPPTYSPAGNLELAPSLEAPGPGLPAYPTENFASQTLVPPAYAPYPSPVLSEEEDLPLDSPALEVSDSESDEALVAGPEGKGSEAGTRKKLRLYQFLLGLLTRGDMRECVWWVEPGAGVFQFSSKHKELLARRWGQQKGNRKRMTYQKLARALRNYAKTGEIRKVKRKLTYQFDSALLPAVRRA
Sequence of ELF1 (P32519 whole entry): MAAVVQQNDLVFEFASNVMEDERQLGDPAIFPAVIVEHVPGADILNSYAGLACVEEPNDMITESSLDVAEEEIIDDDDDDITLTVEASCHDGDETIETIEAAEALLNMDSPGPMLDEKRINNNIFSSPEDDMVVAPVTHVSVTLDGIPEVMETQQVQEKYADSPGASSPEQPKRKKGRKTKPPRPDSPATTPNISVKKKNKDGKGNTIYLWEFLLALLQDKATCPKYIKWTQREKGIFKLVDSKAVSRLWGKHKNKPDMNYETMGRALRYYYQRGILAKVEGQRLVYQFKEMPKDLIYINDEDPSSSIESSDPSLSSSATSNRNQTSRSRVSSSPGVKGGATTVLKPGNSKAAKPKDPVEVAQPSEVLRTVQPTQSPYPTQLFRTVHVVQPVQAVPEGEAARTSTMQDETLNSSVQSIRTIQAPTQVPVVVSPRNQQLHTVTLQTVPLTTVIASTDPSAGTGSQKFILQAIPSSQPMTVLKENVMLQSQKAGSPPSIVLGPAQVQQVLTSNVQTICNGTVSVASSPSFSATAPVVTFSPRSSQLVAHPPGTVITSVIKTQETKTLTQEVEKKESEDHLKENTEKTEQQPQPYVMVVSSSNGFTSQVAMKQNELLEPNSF
Sequence of ELF4 (Q99607 whole entry): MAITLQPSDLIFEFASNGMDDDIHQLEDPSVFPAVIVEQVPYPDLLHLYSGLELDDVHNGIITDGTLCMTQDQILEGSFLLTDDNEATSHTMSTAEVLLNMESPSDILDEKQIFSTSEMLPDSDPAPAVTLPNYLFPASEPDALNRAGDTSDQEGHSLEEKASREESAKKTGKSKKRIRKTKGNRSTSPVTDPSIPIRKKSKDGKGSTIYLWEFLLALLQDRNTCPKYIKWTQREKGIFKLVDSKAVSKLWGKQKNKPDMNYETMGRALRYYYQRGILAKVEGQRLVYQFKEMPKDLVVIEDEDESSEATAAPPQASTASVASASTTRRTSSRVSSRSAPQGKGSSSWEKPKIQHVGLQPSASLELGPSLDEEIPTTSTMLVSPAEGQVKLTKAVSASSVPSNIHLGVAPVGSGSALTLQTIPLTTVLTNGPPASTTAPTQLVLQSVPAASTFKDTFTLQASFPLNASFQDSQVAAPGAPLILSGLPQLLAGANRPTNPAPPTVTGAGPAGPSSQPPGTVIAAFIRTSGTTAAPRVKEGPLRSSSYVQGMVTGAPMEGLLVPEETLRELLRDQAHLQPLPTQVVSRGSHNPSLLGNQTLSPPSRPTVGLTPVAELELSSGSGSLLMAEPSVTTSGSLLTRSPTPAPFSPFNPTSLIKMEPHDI
Sequence of ETV5 (P41161 whole entry): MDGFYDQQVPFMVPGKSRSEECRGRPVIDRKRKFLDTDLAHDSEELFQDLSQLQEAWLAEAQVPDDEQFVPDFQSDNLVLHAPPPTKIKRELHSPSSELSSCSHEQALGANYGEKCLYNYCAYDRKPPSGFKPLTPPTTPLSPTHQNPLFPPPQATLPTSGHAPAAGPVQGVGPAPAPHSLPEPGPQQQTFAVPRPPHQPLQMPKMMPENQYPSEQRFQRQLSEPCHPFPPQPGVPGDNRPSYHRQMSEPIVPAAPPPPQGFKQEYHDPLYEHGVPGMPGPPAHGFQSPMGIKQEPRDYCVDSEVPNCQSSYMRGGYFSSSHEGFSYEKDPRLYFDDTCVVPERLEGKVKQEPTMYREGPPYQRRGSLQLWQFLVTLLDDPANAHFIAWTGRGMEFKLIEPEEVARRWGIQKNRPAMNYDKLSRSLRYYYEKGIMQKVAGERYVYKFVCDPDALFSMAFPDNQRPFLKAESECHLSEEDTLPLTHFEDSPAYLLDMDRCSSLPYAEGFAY

**Q.** How did the binding signal (FLI1) turn out when ACCGAA was run?
**A.** 1.09 fold enrichment (6-mer frequency, TF over GST control)

**Q.** And the binding signal (ELK1)?
**A.** 1.04 fold enrichment (6-mer frequency, TF over GST control)

**Q.** What about the binding signal (GABPA) of the same sequence?
**A.** 1.05 fold enrichment (6-mer frequency, TF over GST control)

**Q.** And the binding signal (ELF1)?
**A.** 1.11 fold enrichment (6-mer frequency, TF over GST control)

**Q.** And the binding signal (EHF)?
**A.** 1 fold enrichment (6-mer frequency, TF over GST control)

**Q.** And the binding signal (SPI1)?
**A.** 1.06 fold enrichment (6-mer frequency, TF over GST control)

**Q.** And the binding signal (SPIB)?
**A.** 1.01 fold enrichment (6-mer frequency, TF over GST control)

**Q.** What about the binding signal (ELK3) of the same sequence?
**A.** 1.01 fold enrichment (6-mer frequency, TF over GST control)

**Q.** What about the binding signal (FEV) of the same sequence?
**A.** 1.05 fold enrichment (6-mer frequency, TF over GST control)

**Q.** What about the binding signal (ETV5) of the same sequence?
**A.** 1.06 fold enrichment (6-mer frequency, TF over GST control)

**Q.** And the binding signal (HSF1)?
**A.** 1.25 fold enrichment (6-mer frequency, TF over GST control)

**Q.** And the binding signal (SPIC)?
**A.** 1.12 fold enrichment (6-mer frequency, TF over GST control)

**Q.** And the binding signal (ELF4)?
**A.** 1.03 fold enrichment (6-mer frequency, TF over GST control)

**Q.** And the binding signal (ELK4)?
**A.** 1.06 fold enrichment (6-mer frequency, TF over GST control)

**Q.** And the binding signal (ETV2)?
**A.** 1.19 fold enrichment (6-mer frequency, TF over GST control)

**Q.** What about the binding signal (ELF3) of the same sequence?
**A.** 1.11 fold enrichment (6-mer frequency, TF over GST control)

**Q.** What about the binding signal (CRX) of the same sequence?
**A.** 1.08 fold enrichment (6-mer frequency, TF over GST control)

**Q.** What about the binding signal (ETV1) of the same sequence?
**A.** 1.05 fold enrichment (6-mer frequency, TF over GST control)

From PMC7862700, “An all-to-all approach to the identification of sequence-specific readers for epigenetic DNA modifications on cytosine”
